Read-out in assay [1]: Interferon-gamma inducible Protein 10 (IP10), CXCL10 (gene 3627)
Nature of the assay: BSK_hDFCGF_IP10: BioMAP Diversity Plus: hDFCGF Assay for Interferon-gamma inducible Protein 10 (IP10) Biomarker Activity (AID 2283053). The note with it: primary human foreskin fibroblasts; actives raise or lower the signal. The essentials: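 ELISA read-out of IP-10 (CXCL10) from primary human skin fibroblasts, 24 h after compound addition. Gain or loss of signal versus DMSO baseline, bidirectional curve fitting.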

Read-out in assay [2]: Urokinase-type plasminogen activator receptor (uPAR), PLAUR (gene 5329)
Nature of the assay: BSK_CASM3C_uPAR: BioMAP Diversity Plus: CASM3C Assay for Urokinase-type plasminogen activator receptor (uPAR) Biomarker Activity (AID 2283054).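 Note: cell-surface uPAR protein level quantified by ELISA.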 The note with it: primary human coronary artery smooth muscle cells; actives raise or lower the signal.

Read-out in assay [3]: Vascular cell adhesion molecule 1 (VCAM1), VCAM1 (gene 7412)
Nature of the assay: BSK_CASM3C_VCAM1: BioMAP Diversity Plus: CASM3C Assay for Vascular cell adhesion molecule 1 (VCAM1) Biomarker Activity (AID 2283055).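 Note: VCAM-1 protein level quantified by ELISA on the cells.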 The note with it: primary human coronary artery smooth muscle cells; actives raise or lower the signal.

Read-out in assay [4]: Collagen III, COL3A1 (gene 1281)
Nature of the assay: BSK_hDFCGF_CollagenIII: BioMAP Diversity Plus: hDFCGF Assay for Collagen III Biomarker Activity (AID 2283056). The note with it: primary human foreskin fibroblasts; actives raise or lower the signal. The essentials:
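hDFCGF primary human dermal fibroblasts; 24 h chemical exposure; collagen III by ELISA; bidirectional curve fit vs DMSO baseline (gain or loss of signal).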

Read-out in assay [5]: Epidermal growth factor receptor (EGFR), EGFR (gene 1956)
Briefly: BSK_hDFCGF_EGFR: BioMAP Diversity Plus: hDFCGF Assay for Epidermal growth factor receptor (EGFR) Biomarker Activity (AID 2283057). The note with it: primary human foreskin fibroblasts; actives raise or lower the signal. In a few lines:
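ELISA readout of EGFR on human dermal fibroblasts (primary foreskin cells), 24 h post-dosing; bidirectional curve fit vs DMSO baseline, gain or loss of signal scored.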

Read-out in assay [6]: Interleukin-8 (IL8), CXCL8 (gene 3576)
Nature of the assay: BSK_hDFCGF_IL8: BioMAP Diversity Plus: hDFCGF Assay for Interleukin-8 (IL8) Biomarker Activity (AID 2283058). The note with it: primary human foreskin fibroblasts; actives raise or lower the signal. In a few lines: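 ELISA read-out of IL-8 from primary human foreskin fibroblast cultures taken 24 h after dosing; values are bidirectional fits relative to DMSO vehicle.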

Assay [7] can be described thus: BSK_hDFCGF_Proliferation: Cell Proliferation Assessment in the BioMAP Diversity Plus: hDFCGF Assay (AID 2283059).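 Note: curves fitted for both rise and fall of signal versus DMSO baseline.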 The note with it: primary human foreskin fibroblasts. The essentials:
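This proliferation readout used SRB total-protein staining of human foreskin fibroblasts […], normalized to DMSO with bidirectional curve fitting.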

Read-out in assay [8]: Macrophage colony-stimulating factor (MCSF), CSF1 (gene 1435)
Nature of the assay: BSK_hDFCGF_MCSF: BioMAP Diversity Plus: hDFCGF Assay for Macrophage colony-stimulating factor (MCSF) Biomarker Activity (AID 2283060). The note with it: primary human foreskin fibroblasts; actives raise or lower the signal. In a few lines: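 ELISA read-out of M-CSF in human dermal foreskin fibroblast cultures, 24 h after chemical dosing; gain or loss of signal fitted bidirectionally relative to DMSO baseline.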

Assay [9] is described as follows: BSK_hDFCGF_SRB: Viability Assessment in the BioMAP Diversity Plus: hDFCGF Assay (AID 2283061).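 Note: cells exposed to compound for 24 h before the read.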 The note with it: primary human foreskin fibroblasts. In a few lines: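 Primary human foreskin fibroblasts; 24 h post-dose; fixed 10% TCA, stained 0.1% SRB, A560 read; total protein as overt cytotoxicity measure; curves fit bidirectionally vs DMSO control.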
Read-out in assay [10]: TIMP metallopeptidase inhibitor 1 (TIMP1), TIMP1 (gene 7076)
Briefly: BSK_hDFCGF_TIMP1: BioMAP Diversity Plus: hDFCGF Assay for TIMP metallopeptidase inhibitor 1 (TIMP1) Biomarker Activity (AID 2283062). The following applies: primary human foreskin fibroblasts; actives raise or lower the signal. In a few lines: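 ELISA readout of TIMP-1 from human dermal foreskin fibroblast cultures 24 h post-dosing. Curves were fitted in both directions against DMSO baseline, with SRB total-protein staining in parallel cultures as a cytotoxicity check.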

The AC50 is the concentration at which the activity in the assay is half-maximal.

Several values for one entry are separate records, joined by “and”; a condition that tells them apart may be missing. Identical values can stand only once. Activity calls are given as the source filed them. Rule for the calls: active = hit-call score of the fitted dose curve at least 0.9, where 1 is the maximum; inactive = score below 0.9.

On to `COc1cc(Cl)c(OC)cc1N`, for which the result in [1], in assay [2], in assay [3], in [4], in [5] and in [6] was inactive. Also, the outcome in assay [7], in [8], in assay [9] and in [10] was inactive.

For `CN(c1nccc(=O)[nH]1)C1CCN(c2nc3ccccc3n2Cc2ccc(F)cc2)CC1`, the result in assay [1], in assay [2], in [3], in assay [4], in [5] and in assay [6] was inactive. The outcome in assay [7], in assay [8], in assay [9] and in [10] was inactive.

For the molecule `C=C(C)C(=O)OCCOCCOCCOCCOC(=O)C(=C)C`, the result in assay [1], in assay [2], in assay [3], in assay [4], in assay [5] and in assay [6] was inactive. Also, the result in assay [7], in [8], in [9] and in assay [10] was inactive.

As to `COc1ccc(CCN2CCC(Nc3nc4ccccc4n3Cc3ccc(F)cc3)CC2)cc1`, the result in [1], in [2], in assay [3], in assay [5], in assay [6] and in assay [9] was inactive. Besides, the AC50 is 5 µM (active) in [4], 5.42 µM (active) in [7], 7.49 µM (active) in [8] and 6.47 µM (active) in [10].

Turning to `C=C(C)C(=O)OCCOCCOCCOC(=O)C(=C)C`, the result in [1], in [2], in [3], in [4], in assay [5] and in assay [6] was inactive. Further, the result in assay [7], in assay [9] and in assay [10] was inactive. Further, the AC50 in assay [8] was 0.0819 µM (active).

Take `O=C1c2ccccc2C(=O)c2c(O)ccc(O)c21`: the result in assay [1], in assay [4], in assay [5], in [6], in [9] and in assay [10] was inactive. The AC50 is 4.99 µM (active) in [2], 5.44 µM (active) in [3], 3.14 µM (active) in [7] and 1.38 µM (active) in assay [8].

Turning to `O=C(Nc1ccc2c(O)c(N=Nc3ccc(N=Nc4ccc(S(=O)(=O)O)cc4)cc3)c(S(=O)(=O)O)cc2c1)c1ccccc1`, the AC50 in assay [1] is 25.5 µM (active) and 36.2 µM (active); in assay [8], 30.8 µM (active) and 29.3 µM (active); in assay [9] it was 35.3 µM (active). Moreover, the outcome in [2], in assay [3], in assay [4], in assay [5], in assay [6] and in [7] was inactive. In addition, in assay [10], the outcome was inactive.

As to `IC(I)I`, the result in assay [1], in [3], in assay [4], in assay [5], in [6] and in assay [7] was inactive. The result in assay [8], in assay [9] and in [10] was inactive. In addition, the AC50 in assay [2] was 0.584 µM (active).

With `CS(=O)(=O)OCCCCOS(C)(=O)=O`, the outcome in assay [1], in assay [2], in assay [3], in assay [4], in assay [5] and in assay [6] was inactive. The outcome in assay [7], in assay [8], in [9] and in assay [10] was inactive.

On to `O=CN1CCOCC1`, for which the outcome in assay [1], in assay [2], in assay [3], in [4], in assay [5] and in assay [6] was inactive. For the same molecule, the result in assay [7], in assay [8], in assay [9] and in [10] was inactive.

For the molecule `C=CC(C)(O)CCC=C(C)C` (stereo not given), the outcome in assay [1], in assay [2], in assay [3], in assay [4], in assay [5] and in [6] was inactive. Moreover, the result in assay [7], in assay [8], in [9] and in [10] was inactive.

Turning to `CC(=O)Nc1ccc(C(=O)CCl)cc1`, the AC50 was 9.56 µM (active) in assay [1]; 5.2 µM (active) in assay [2]; 4.84 µM (active) in assay [3]; 7.2 µM (active) in [4]; 9.4 µM (active) in [6]; 3.18 µM (active) in assay [7]. Also, the AC50 was 8.76 µM (active) in assay [8], 11.2 µM (active) in [9] and 7.91 µM (active) in [10]. Besides, the outcome in [5] was inactive.

For the molecule `CC1(C)CCC[C@]2(C)[C@H]3CCO[C@]3(C)CC[C@@H]12`, the AC50 in assay [1] was 36.5 µM (active) and 37.9 µM (active); in [2], 34 µM (active) and 31.4 µM (active); in assay [3] it was 34.1 µM (active) and 33.7 µM (active); in assay [4], 31.4 µM (active) and 30.6 µM (active); in assay [5] it was 32 µM (active) and 33 µM (active); in assay [6], 37.9 µM (active) and 35.9 µM (active). Moreover, the AC50 is 12.1 µM (active) and 30.5 µM (active) in [7]; 36.6 µM (active) and 30.8 µM (active) in assay [8]; 33.8 µM (active) and 36.4 µM (active) in [9]; 38.6 µM (active) and 32.1 µM (active) in assay [10].

On to `CC(C)(C)CC(C)(C)c1ccc(OCCOCC[N+](C)(C)Cc2ccccc2)cc1`, for which the AC50 in assay [1] was 8.05 µM (active); in assay [2], 7.34 µM (active); in assay [3] it was 8.31 µM (active); in assay [4], 2.22 µM (active); in assay [6], 5 µM (active); in assay [7], 0.496 µM (active). Further, the AC50 in assay [8] was 6.64 µM (active); in assay [9] it was 6.6 µM (active); in assay [10] it was 5 µM (active). Further, in assay [5], the result was inactive.

In the case of `Oc1c(Cl)cc(Cl)c(Cl)c1Cc1c(O)c(Cl)cc(Cl)c1Cl`, the half-maximal activity concentration (AC50) is 2.82 µM (active) in [1]; 1.97 µM (active) in assay [2]; 9.96 µM (active) in assay [3]; 4.93 µM (active) in [4]; 3.96 µM (active) in assay [6]; 0.113 µM (active) in assay [7]. The AC50 in [8] was 1.58 µM (active); in assay [9] it was 5.15 µM (active); in [10], 1.94 µM (active). The result in assay [5] was inactive.

With `O=C1OC[C@H](Cc2cccc(O)c2)[C@H]1Cc1cccc(O)c1`, the result in [1], in assay [2], in assay [3], in assay [4], in assay [5] and in assay [6] was inactive. Also, the result in [7], in assay [8], in assay [9] and in [10] was inactive.

On to `C[C@@H]1CCN(C(=O)[C@H](CCCN=C(N)N)NS(=O)(=O)c2cccc3c2NC[C@H](C)C3)[C@@H](C(=O)O)C1`, for which the outcome in assay [1], in assay [2], in assay [3], in [4], in assay [5] and in [6] was inactive. The outcome in assay [7], in assay [8], in assay [9] and in assay [10] was inactive.

As to `C=C(C)C(=O)OCC(CC)(COC(=O)C(=C)C)COC(=O)C(=C)C`, the AC50 in assay [1] was 33.8 µM (active); in [5] it was 31.7 µM (active); in [7], 26.5 µM (active); in assay [8] it was 23.4 µM (active); in assay [9] it was 32.1 µM (active); in assay [10], 33 µM (active). Further, the result in [2], in assay [3], in assay [4] and in assay [6] was inactive.

With `c1ccc(CCc2ccccc2)cc1`, the AC50 in assay [1] was 34.1 µM (active); in assay [2], 31.9 µM (active); in assay [3], 37.6 µM (active); in assay [4] it was 36.1 µM (active); in [7], 13.8 µM (active); in assay [8], 30.5 µM (active). Also, the AC50 in [9] is 30.3 µM (active); in assay [10] it was 36.6 µM (active). Also, the outcome in [5] and in assay [6] was inactive.

As to `CCCCCCCCCCCCCCCC(=O)OC/C=C(C)/C=C/C=C(C)/C=C/C1=C(C)CCCC1(C)C`, the outcome in assay [1], in assay [2], in assay [5], in assay [6] and in assay [9] was inactive. Also, the AC50 in assay [3] was 0.0326 µM (active); in assay [4] it was 3.97 µM (active); in [7] it was 27.7 µM (active); in [8] it was 24.7 µM (active); in [10] it was 0.846 µM (active).

Take `Cc1cc(CCC(=O)OCCOCCOCCOC(=O)CCc2cc(C)c(O)c(C(C)(C)C)c2)cc(C(C)(C)C)c1O`: the result in assay [1], in [2], in assay [3], in assay [5], in [6] and in assay [8] was inactive. Moreover, the outcome in assay [9] and in assay [10] was inactive. In addition, the AC50 in assay [4] was 23.1 µM (active); in assay [7], 22.8 µM (active).

`CSCCC=O`: the outcome in assay [1], in assay [2], in assay [3], in assay [4], in [5] and in assay [6] was inactive. Further, the result in [7], in assay [8], in assay [9] and in assay [10] was inactive.

`CC(=O)c1c(C)c([N+](=O)[O-])c(C(C)(C)C)c([N+](=O)[O-])c1C`: the outcome in assay [1], in [2], in assay [3], in assay [4], in assay [5] and in assay [6] was inactive. Besides, the result in [7], in assay [8], in [9] and in assay [10] was inactive.

The values are drawn from PubChem BioAssay (EPA / NIEHS).
